Measurements published in PubChem BioAssay AID1159580 (chemical genetic matrix, 2015).
Screen size: about 5,500 compounds; about 2,000 (36%) were called active. Not shown: some 18% with an inconclusive outcome. Cut-off read from the data, not from the text of the source: active = normalized growth mostly below about 0.91 (no sharp cut-off); inconclusive = no clear call, values can overlap the other calls; inactive = mostly above about 0.92. Some of the results follow.

Experiment: chemical genetic growth profiling, strain panel (AID 1159580);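 note: tested at 20 µM; growth read once vehicle control cultures reached saturation at 30 °C; 1 = growth at the plate median or of vehicle wells; lower values mean less growth of the strain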
Settings: growth OD

Measured: normalized growth

CC(=O)NC(=O)/C(C#N)=C/N1CCN(Cc2ccccc2)CC1
inactive: S. cerevisiae deletion strains, locus YAL013W, strain DEP1, active compounds read low 0.987 | S. cerevisiae deletion strains, locus YBR229C, strain ROT2, active compounds read low 0.989 | S. cerevisiae deletion strains, locus YDL101C, strain DUN1, active compounds read low 1.01 | S. cerevisiae deletion strains, locus YDL134C, strain PPH21, active compounds read low 1.01 | S. cerevisiae deletion strains, locus YDR150W, strain NUM1, active compounds read low 0.969 | S. cerevisiae deletion strains, locus YEL061C, strain CIN8, active compounds read low 0.996 | S. cerevisiae deletion strains, locus YGR078C, strain PAC10, active compounds read low 0.994 | S. cerevisiae deletion strains, locus YHR030C, strain SLT2, active compounds read low 0.947 | S. cerevisiae deletion strains, locus YHR087W, strain rtc3, active compounds read low 0.994 | S. cerevisiae deletion strains, locus YJR043C, strain POL32, active compounds read low 0.976 | S. cerevisiae deletion strains, locus YJR075W, strain HOC1, active compounds read low 1.01 | S. cerevisiae deletion strains, locus YKL190W, strain CNB1, active compounds read low 1 | S. cerevisiae deletion strains, locus YLR039C, strain RIC1, active compounds read low 1.01 | S. cerevisiae deletion strains, locus YLR058C, strain SHM2 (second series), active compounds read low 0.988 | S. cerevisiae deletion strains, locus YLR085C, strain ARP6, active compounds read low 1.07 | S. cerevisiae deletion strains, locus YLR262C, strain YPT6, active compounds read low 0.982 | S. cerevisiae deletion strains, locus YML094W, strain GIM5, active compounds read low 1.01 | S. cerevisiae deletion strains, locus YMR219W, strain ESC1, active compounds read low 1 | S. cerevisiae deletion strains, locus YMR263W, strain SAP30, active compounds read low 0.997 | S. cerevisiae deletion strains, locus YMR307W, strain GAS1, active compounds read low 1.11 | S. cerevisiae deletion strains, locus YNL128W, strain TEP1, active compounds read low 0.981 | S. cerevisiae deletion strains, locus YNL153C, strain GIM3, active compounds read low 0.977 | S. cerevisiae deletion strains, locus YNL298W, strain CLA4 (second series), active compounds read low 0.95 | S. cerevisiae deletion strains, locus YNL322C, strain KRE1, active compounds read low 0.991 | S. cerevisiae deletion strains, locus YNR030W, strain Alg12, active compounds read low 0.987 | S. cerevisiae deletion strains, locus YPL055C, strain LGE1, active compounds read low 1.05 | S. cerevisiae deletion strains, locus YPL241C, strain CIN2, active compounds read low 0.989 | S. cerevisiae deletion strains, locus YPR135W, strain CTF4, active compounds read low 0.886 | S. cerevisiae strains, strain wild type, active compounds read low 0.974
